Screening results deposited in PubChem BioAssay by several laboratories.
An excerpt weighted towards active compounds, which were near 3.6% of everything screened.
CRFBP-R2 block – CRF-BP/CRF-R2 complex antagonism; 350,000 compounds, 0.59% hits; AID 588475; inhibition, % at 11.8 µM; HEK293 CRF-R2/CRF-BP, CRF-induced calcium fluorescence;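 active = inhibition of the ligand-induced calcium signal above about 50% at the single tested concentration, limit read from the data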
NadD block – blocks S. aureus nicotinate mononucleotide adenylyltransferase | inhibition, % at 20 µM | 360,000 compounds, 0.78% hits | purified NadD enzyme, colorimetric absorbance read-out | AID 602399; in the data active = inhibition above about 26%
FAS-TE inh – blocks the thioesterase domain of human fatty acid synthase; P49327; recombinant FAS-TE, OMFH fluorogenic substrate, fluorescence endpoint; inhibition, % at 15 µM; 360,000 compounds, 0.67% hits; AID 602261;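 active = compounds whose normalised, plate-corrected inhibition of enzyme fluorescence in the single-dose primary screen is 50% or more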;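 also: 0% = DMSO with enzyme and 100% = substrate without enzyme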
CendR NRP1 mod – modulators of CendR peptide binding to human neuropilin-1. O14786. AID 602438. inhibition, % at 25 µM. 360,000 compounds, 0.85% hits. FAM-RPARPAR peptide binding to NRP-1, fluorescence polarization;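 active = inhibition or corrected inhibition above about 18%, plus a signal ratio from 0.5 to 1.5, limit read from the data, passing the limit was not always enough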
Myeloid diff 2 – promotes myeloid progenitor differentiation. ER-HoxA9 myeloid progenitors, lysozyme-GFP differentiation, flow cytometry. 360,000 compounds, 1% hits. AID 624256. calls only at 10 µM;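 active = normalized GFP-positive differentiation at or above the plate's own cutoff, the solvent-only control mean plus 3 SD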;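 also: cells exposed to compound for four days before flow analysis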
Myeloid diff CP1 – promotes myeloid progenitor differentiation; 2,300 compounds, 2% hits; calls only; AID 651706; shares compounds with Myeloid diff 2; ER-HoxA9 myeloid progenitors, GFP/Mac1 double-positive flow;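 active = share of green or green-and-red cells above 9 and 9% in run 1 or 4 and 3% in run 2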
GFP autofluor – counter-screen for myeloid differentiation promoters: compound fluorescence | ER-HoxA9 myeloid progenitors, no estrogen, GFP autofluorescence flow cytometry; vehicle wells 0%, positive control 100% | shares compounds with Myeloid diff 2 | fluorescence response, % (test concentration not listed) | 2,300 compounds, 7.4% hits;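 active = over 5% cells positive for green fluorescent reporter, or over 2% positive for both it and APC stain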;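 also: range taken on the double positive population between DMSO and positive control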
* hit, by the source's call; i = inactive; . = no result shown; + = active, no number.

SMILES	CRFBP-R2 block	NadD block	FAS-TE inh	CendR NRP1 mod	Myeloid diff 2	Myeloid diff CP1	GFP autofluor
Cc1cc(C)n2nc(C(=O)OCC(=O)Nc3ccc(C)c(F)c3)nc2n1	11	-2	-6	-11	i	i	0
O=C(NC(c1ccc(Cl)cc1)c1ccsc1)C1CCN(CCOc2ccc(Cl)cc2)CC1 (stereo not given)	.	2	5	0	i	.	.
CC(=O)c1c(N2CCOCC2)nc(=S)n(-c2ccc([N+](=O)[O-])cc2)c1C	7	3	-2	-10	i	i	1
COc1ccc(-c2ccc(C(=O)NCc3ccc(N4CCN(C)CC4)cc3)c3occc23)c(C)c1	.	1	7	-6	+	i	0
O=C(C(=O)N1CCC(Cc2ccccc2)CC1)c1ccccc1Br	.	.	.	2	i	.	.
CCCCn1c(NC(=O)CC)c(C#N)c2nc3ccccc3nc21	23	0	-4	-17	i	.	.
N#Cc1ccc(-c2csc(NC(=O)/C=C/c3cccs3)n2)cc1	-60	11	14	4	+	i	0
CC1=CC(C)(C)N(S(=O)(=O)c2ccc(C)cc2)c2ccc(C)cc21	30	-4	27	4	.	.	.
O=c1oc2ccc(Cl)cc2nc1/C=C(\O)c1ccco1	-8	-5	-7	133	+	i	0
C[C@H](O)C#Cc1cnc2c(c1)C(=O)N([C@H](C)CO)C[C@@H](C)[C@H](CN(C)C(=O)Nc1ccc(C(F)(F)F)cc1)O2	4	11	-2	-7	i	i	0
CCN(CC)S(=O)(=O)c1ccc(N(C)C)c(NC(=O)CSCc2c(C)noc2C)c1	9	-7	-2	8	i	.	.
CC(C)[C@@H](N)C(=O)N/N=C/c1ccc2nccnc2c1	-20	3	-5	-2	i	.	.
CCOC(=O)[C@H](CCc1ccccc1)N[C@@H](C)C(=O)N1[C@H](C(=O)O)C[C@@H]2CCC[C@@H]21	-5	-1	-1	-6	i	.	.
COCCCNc1nc2cc(OC)c(OC)cc2c2nc(-c3ccccc3)nn12	-5	-12	15	-2	+	i	0
Cc1ccc(/C=C/C(=O)N(Cc2cccs2)C2CCS(=O)(=O)C2)cc1 (stereo not given)	0	-7	5	14	i	.	.
Oc1ccccc1N=Cc1c(O)ccc2ccccc12	-113	0	4	120	+	i	0
COc1cccc(CN2CCN(S(=O)(=O)c3ccc(NC(C)=O)cc3)CC2)c1OC	6	-2	0	15	i	.	.
O=C(O)C(c1ccccc1)N1C(=O)/C(=C\c2ccc(-c3ccc(Br)cc3)o2)SC1=S (stereo not given)	-57	15	29	143	+	i	26*
CCCC1=[N+](CC)CCn2c(C)ccc21	-2	7	-7	7	i	.	.
Cn1c(=O)c2cc(S(=O)(=O)NCCC(=O)NCCC3=CCCCC3)ccc2n(C)c1=O	-24	3	16	15	+	i	1
O=C(NCCCNC(=O)c1cc(Cl)ccc1Cl)c1ccco1	-1	2	-3	1	i	.	.
O=S1(=O)CC(N2CC=CC2)CN1Cc1cn(Cc2cccc(Cl)c2)nn1 (stereo not given)	.	-1	-11	10	i	.	.
Cc1ccc(-c2csc(NC(=O)/C=C/c3cccs3)n2)cc1C	-8	5	8	7	i	i	0
COc1cc(C(=S)N2CCOCC2)cc(OC)c1OC(=O)c1cccc(C)c1	5	-2	10	5	i	.	.
COc1ccc([C@H]2CC(=O)C[C@@H](CCn3cc(Cc4ccccc4)nn3)O2)cc1	.	2	-4	-4	i	.	.
SMILES	CRFBP-R2 block	NadD block	FAS-TE inh	CendR NRP1 mod	Myeloid diff 2	Myeloid diff CP1	GFP autofluor
CCCCCC(=O)N1C[C@@H](O)[C@H](n2cc(COC(=O)c3ccccc3)nn2)C[C@@H]1c1ccc(OC)cc1	-1	2	-4	-9	i	i	0
C=CCc1cccc(C=Nc2cc(Br)ccc2O)c1O	-16	2	15	-31	+	i	0
O=C(c1ccccc1)c1ccc(C(=O)N2CCN(c3ccccc3Cl)CC2)cc1	3	-4	25	-1	i	i	0
OC(c1ccccc1)(c1nc(-c2ccc(Cl)cc2)cs1)C(F)(F)F (stereo not given)	.	-7	43	-17	i	.	.
CC(=O)c1cnc2n(c1=O)CCS2	-15	-1	-4	3	i	.	.
CC1(C(=O)O)CCCN1C(=O)c1cccc(F)c1 (stereo not given)	.	-2	-8	-12	i	.	.
COc1cc(CN2C[C@@H](CO)O[C@@H](n3cnc4c(NCCCO)ncnc43)C2)cc(OC)c1OC	.	4	-7	4	i	.	.
O=C(NCCCC1CCCC1)C1CCC(=O)N(Cc2cccc(C(F)(F)F)c2)C1 (stereo not given)	25	-2	21	1	+	i	0
CC(C)(C)C(=O)Nc1nc2c(s1)CN(Cc1ccccc1)CC2	-5	6	-17	-36	i	i	0
CC1CCC(NC(=O)c2cccc(S(=O)(=O)N3CCN(c4ccc(F)cc4)CC3)c2)CC1 (stereo not given)	-30	6	9	-1	i	.	.
Cc1ccc(CNC(=O)C(=O)NCC2OCCN2C(=O)c2cccs2)cc1 (stereo not given)	-21	-4	-8	-6	+	i	0
N#Cc1c(-c2ccc(Cl)cc2)ccn2nc(CCC(=O)O)nc12	3	1	-8	-11	i	.	.
O=C(CN1C(=O)S/C(=C\c2ccc(O)cc2)C1=O)c1ccccc1	-51	2	-2	3	i	i	2
CC1(C)O[C@@H]2[C@H](O1)[C@@H](COS(=O)(=O)O)O[C@H]2n1cc(Br)c(=O)[nH]c1=O	2	0	-11	22	+	i	0
C/C(=C\C(=O)c1sccc1Cl)N(C)C	-10	-2	-4	-15	i	.	.
CN1CCN(C2CN(Cc3ccc([N+](=O)[O-])cc3)S(=O)(=O)C2)CC1 (stereo not given)	5	6	-6	-8	i	.	.
O=C(O)c1ccc(-n2cccc2/C=C2/NC(=O)N(c3cccc(Cl)c3)C2=O)cc1	-7	11	1	-42	+	i	0
Cc1nc(SC(C)C(=O)NCC2CCCO2)c2cc(-c3ccccc3)sc2n1 (stereo not given)	-2	-1	10	4	+	i	39*
COc1ccc(CN(C)c2ccc(S(=O)(=O)N3CCN(C)CC3)cc2[N+](=O)[O-])cc1OC	7	-1	-3	16	i	i	1
COc1ccc(C(=O)C[n+]2cccc3cc(C)ccc32)cc1	4	-4	-5	-15	i	i	42*
O=C(O)CCNC(=O)/C(=C\C=C\c1ccccc1)NC(=O)c1ccccc1	-16	2	-1	-7	i	i	1
